According to PubChem BioAssay (Tox21):
Results filed as inconclusive are left out. Entries that show only a call come without a potency. Unmarked numbers belong to inactive results. Calls of active or inactive are those of the source. Calls follow the shape of the dose curve; as a rule, active = well fitted activation curve with a large enough effect in the repeat runs; inconclusive = weak or mixed curves; inactive = flat fitted curve, though single readings scatter.

Assay: Caspase-3/7 induction in HepG2 cells by small molecules, qHTS assay (AID 1346978); also: nearly all actives have a fitted effect of over 15% in size
Details: HepG2 caspase-3/7 activation, Caspase-Glo luminescence, 17 h; series mostly up to 92.4 µM
Source text: National Center for Advancing Translational Sciences [NCATS] NIH Chemical Genomics Center [NCGC] U.S. Environmental Protection Agency [EPA] National Institutes of Environmental Health Sciences [NIEHS] National Toxicology Program [NTP] Assay overview: Apoptosis is a process of programmed cell death and plays a central role in the development of multicellular organisms. It is a highly regulated process and induces cell death by activating caspases, which are the members of cysteine aspartic acid-specific protease (caspase) family. Caspases involved in apoptosis are classified by their mechanism of action as initiator caspases (caspase-2, -8, -9 and -10) and executioner caspases (caspase-3, -6, and -7). Inhibition of apoptosis results in number of cancers, autoimmune diseases, inflammatory diseases and viral infection. To identify small molecule compounds that induce apoptosis, a homogeneous, luminescent Caspase-Glo 3/7 assay was used. Wild type HepG2 cells were used to screen Tox21 libraries for identifying caspase-3/7 activity inducers.
Assay Protocol Summary: HepG2 cells were dispensed at 2,000 per well in 5uL of culture medium into white solid bottom 1536-well plates (Corning Life Sciences, Corning, NY) using a Multidrop Combi (Thermo Scientific, Waltham, MA) dispenser. The assay plates were incubated at 37 C and 5% CO2 for 5hr, and then 23nL of compounds dissolved in DMSO and positive control were transferred using a Pintool station (Wako, San Diego, CA). The assay plates were incubated at 37C and 5% CO2 for 17hr. For caspase-3/7 activity read, 4uL of Caspase-Glo 3/7 reagent (Promega Corporation, Madison, WI) was added to each well of the assay plates using Flying Reagent Dispenser (FRD, Aurora Discovery, San Diego, CA) and incubated the assay plates at room temperature for 30min. The luminescence signal was quantified using a ViewLux plate reader (Perkin Elmer, Shelton, CT).

Compound	Potency	caspase activation
O=C(Nc1ccc2c(c1)Cc1ccccc1-2)C(F)(F)F	inactive	
C/C(=C\C(C)CC(C)CC(C)C)C1CC(=O)OC1=O (stereo not given)	inactive	
C[C@@H](O)[C@H]1C(=O)N2C(C(=O)O)=C(S[C@@H]3CN[C@H](CNS(N)(=O)=O)C3)[C@H](C)[C@H]12	inactive	
N#CCCCC(C#N)CCC#N (stereo not given)	inactive	
CC1=CC(=C(c2ccc(N)cc2)c2ccc(N)cc2)C=CC1=N		0.381% [at 8.39 µM]
CC1(C)CC(=O)CC(C)(C)N1	inactive	
O=S(=O)(O)c1cc(Cl)c(Cl)cc1Cl	inactive	
Nc1ccc(F)cc1F	inactive	
C1=COCCC1	inactive	
CCc1ccc2c(c1)C(=O)c1ccccc1C2=O	inactive	
CC1(C)CC(O)CC(C)(C)N1[O]	inactive	
OCCOc1cccc(OCCO)c1	inactive	
CC1(C)[C@@H]2CC[C@]3(C2)[C@@H]1C(=O)CCC3(C)C	inactive	
O=P(c1ccccc1)(c1ccccc1)c1ccccc1	inactive	
O=C(N[C@@H](Cc1ccccc1)[C@@H](O)C(=O)N1C[C@@H](O)[C@@H](O)C1)c1cc2cc(Cl)ccc2[nH]1	inactive	
CC(=O)S[C@H](C(=O)N[C@H]1Cc2ccccc2[C@H]2CCC[C@@H](C(=O)O)N2C1=O)C(C)C	inactive	
CC(=O)c1ccc(Cl)c(Cl)c1Cl	inactive	
CC1(C)C(=O)NC(=O)N1CO	inactive	
CCCCCCCCCCCCN1CCOCC1	inactive	
CCOC(=O)CC(O)(CC(=O)OCC)C(=O)OCC	inactive	

Compound	Potency	caspase activation
CCC(C)CCCC(C)(C)O (stereo not given)	inactive	
Cc1cc(C)c(C)c(O)c1	inactive	
O=C(c1ccco1)N1CCNCC1	inactive	
Cc1ccc2ccccc2c1[N+](=O)[O-]	inactive	
CCCCCCC/C=C/C=O	inactive	
COC=O		-1.76% [at 8.39 µM]
O=[N+]([O-])c1cccc(I)c1	inactive	
CS(C)=O	inactive	
CC(C)(Cc1c[nH]c2ccccc12)NCC(O)COc1ccccc1C#N (stereo not given)	inactive	
CC(=O)Nc1ccccc1O	inactive	
O=C1C=CCCC1	inactive	
Nc1ccccc1Nc1ccccc1	inactive	
O=C1c2ccccc2C(=O)C1c1ccc2cc(S(=O)(=O)O)cc(S(=O)(=O)O)c2n1	inactive	
C=CC(C)(O)CC/C=C(/C)CCC=C(C)C (stereo not given)	inactive	
CC(=O)c1cccnc1	inactive	
CC(C)Oc1ccccc1O	inactive	
COc1ccc(CN(CCN(C)C)c2ncccn2)cc1	inactive	
FC(F)(Cl)C(F)(Cl)Cl	inactive	
Nc1ncnc2c1ncn2[C@@H]1O[C@H](CO)[C@@H](O)[C@H]1O	inactive	
COc1ccc(/C(C)=C/C(=O)O)c(OC)c1	inactive	
